Hits are enriched below; roughly 3.7% of the tested compounds scored in any of these assays.
NALP3 yeast inh = NALP3 inflammasome inhibitors in reconstituted yeast, primary screen, luminescence, uHTS | inhibition, % at 10 µM | AID 2825, 2010 | Yeast reconstituted NLRP3/ASC/caspase-1, beta-gal luminescence, 24 h | 330,000 compounds, 0.39% hits;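 active means inhibition of 50% or more; inactive means inhibition below 50%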
TIM10 inh = growth inhibitors of isogenic TIM10 control yeast, primary screen, counter-screen for tim10-1 yeast inhibitor project, luminescence, uHTS; inhibition, % at 10 µM; 330,000 compounds, 1.4% hits; S. cerevisiae TIM10 strain growth, BacTiter-Glo luminescence, 24 h; AID 463195, 2010;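 active means inhibition of 40% or more at the single tested concentration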;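 further: wild-type TIM10 isogenic control strain grown at permissive 25 °C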
tim23-1 inh = growth inhibitors of tim23-1 mutant yeast, primary screen, luminescence, uHTS; S. cerevisiae tim23-1 growth, BacTiter-Glo luminescence, 24 h; 330,000 compounds, 1.3% hits; inhibition, % at 20 µM;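 active means growth inhibition of the mutant yeast at or above 50%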;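 further: temperature-sensitive mutant grown at 25 °C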
PfHsp90 set2 = growth inhibition of PfHsp90-expressing yeast, primary screen, antimalarial PfHsp90 inhibitor project, S. cerevisiae, BacTiter-Glo luminescence, single point, set 2. 310,000 compounds, 0.32% hits. BacTiter-Glo ATP, 48 h; yeast lacking PDR1 and PDR3 efflux regulators. inhibition, % at 9.4 µM;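 active means every replicate shows inhibition above about 80%, whatever the replicate mean, limit read from the data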
tim10-1 inh = growth inhibitors of tim10-1 mutant yeast, primary screen, luminescence, uHTS. S. cerevisiae tim10-1 ts strain growth, BacTiter-Glo, 24 h. inhibition, % at 20 µM. 330,000 compounds, 2.2% hits;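 active means inhibition of at least 40%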;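 further: mutant grown at 25 °C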
TIM10 conf = growth inhibitors of wild-type TIM10 yeast, confirmation, counter-screen for tim10-1 synthetic lethality project, single concentration, luminescence, S. cerevisiae. shares compounds with TIM10 inh. S. cerevisiae tim10 strain growth, BacTiter-Glo luminescence, 24 h. inhibition, % at 10 µM. 4,600 compounds, 63% hits. AID 463215, 2010;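 active means inhibition of yeast growth at or above a set limit in either of two replicates at 10 µM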; further: this counterscreen used the strain with wild-type TIM10
Numbers stand for hits; i = inactive; nt = not tested or not shown.

SMILES	NALP3 yeast inh	TIM10 inh	tim23-1 inh	PfHsp90 set2	tim10-1 inh	TIM10 conf
COc1cc(/C=C(\C#N)C(=O)Nc2cccc3ncccc23)cc(OC)c1OC	i	42.0	i	i	i	i
CCOC(=O)c1c(C)[nH]c(C(=O)COC(=O)CNS(=O)(=O)c2ccc(C)cc2)c1C	i	71.1	i	i	i	i
CCCn1c(O)c(/C=C2\C=NN=C2c2ccccc2)sc1=S	i	42	i	nt	i	i
CC(C)(C)OC(=O)C[C@H]1C/C=C\C[C@@H](CC(=O)NCCO)C(=O)N[C@H](C(C)(C)C)COC1=O	i	i	i	i	i	nt
c1ccc2cc(C3CCCCC3)ncc2c1	i	i	i	i	i	nt
Oc1ccc(C=Nc2ccc(N3CCOCC3)cc2)c(O)c1	i	i	i	i	i	nt
COC(=O)c1cccc(NC(=S)Nc2ccc(Cl)c(Cl)c2)c1	i	57.4	i	i	i	34.2
Cc1c(NC(=O)CN2C(=O)NC3(CCCCC3)C2=O)c(=O)n(-c2ccccc2)n1C	i	i	i	i	i	nt
CSc1ncc(F)c(N(CCO)CCO)n1	i	i	i	i	i	nt
CCOC(=O)N1CCN(C(=O)c2ccc3c(c2)sc2nc(-c4ccccc4)cn23)CC1	i	45	i	i	i	53
CC(c1ccccc1)n1cc(C(=O)NCc2cccnc2)nn1 (stereo not drawn)	i	51	i	i	i	i
C=CCn1cc(C(=O)NCCCN(CC)CC)c(=O)c2cc(S(=O)(=O)N3CCC(C)CC3)ccc21	i	i	i	i	i	nt
O=C(c1ccco1)N1CCN(C(=O)c2ccc(-c3cccc(C(F)(F)F)c3)o2)CC1	i	i	i	i	i	nt
CN(C)S(=O)(=O)c1cccc(NC(=S)NC(=O)C2CCCCC2)c1	i	41.1	i	i	i	35.3
COc1ccccc1-c1cc(C(F)(F)F)nc(S(=O)(=O)CCCC(=O)NCc2ccc(F)cc2)n1	i	49.6	i	nt	i	i
Nn1c(SCC(=O)Nc2ccccc2)nnc1-c1cccnc1	i	i	i	i	i	nt
CCC1C(c2ccccc2)N(C)C(c2ccccc2)CC1(O)c1ccccc1 (stereo not drawn)	i	44	i	i	i	34
CCN1c2ccccc2-c2nc3ccccc3n2C1c1ccco1 (stereo not drawn)	i	40.2	i	i	i	35.0
Fc1ccc(NC(=S)Nc2ccccc2OC(F)F)cc1Cl	i	i	i	i	i	nt
Cc1nc([N+](=O)[O-])c(Sc2nc3ccccc3n2C)n1Cc1ccccc1	i	40.4	i	i	i	42.4
O=C(Nc1ccc2c(c1)nc1n2CCOC1)c1ccco1	i	47	i	i	i	i
CCC(C)c1ccccc1NC(=O)C(C)Sc1n[nH]c(N)n1 (stereo not drawn)	i	i	i	i	i	nt
COc1cc(SC)ccc1C(=O)Nc1ncc(Cl)cc1Cl	i	48	i	i	i	i
COc1ccccc1NC(=O)Nc1nnc(-c2ccco2)s1	i	i	i	nt	i	nt
C/C(Cl)=C\Cn1c(O)c(N=NC(N)=S)c2cc(Br)ccc21	i	42	i	i	i	48
SMILES	NALP3 yeast inh	TIM10 inh	tim23-1 inh	PfHsp90 set2	tim10-1 inh	TIM10 conf
Cc1onc(-c2c(Cl)cccc2Cl)c1C(=O)N1CCN(c2ccccc2)CC1	i	42	i	i	i	i
O=C(/C=C/Nc1ccccc1)c1ccccc1	i	i	i	i	i	nt
C/C(=N\NC(=S)Nc1ccccc1C)c1cc2ccccc2o1	i	42	i	i	i	i
CCOc1ccc(NC(=O)c2ccc(Cl)c(NC(=O)c3ccco3)c2)cc1	i	i	i	i	i	nt
O=C(Nc1ccc2c(c1)nc1n2CCSC1)c1ccco1	i	60	i	nt	i	53
COc1ccc2cc(C(=O)N/N=C/c3sc4ccccc4c3O)ccc2c1	i	i	i	i	i	nt
O=[N+]([O-])c1cccc(NC(=S)N2CCN(S(=O)(=O)c3ccccc3)CC2)c1	i	i	i	i	i	nt
Cc1nc2ccc(Br)cn2c1C(=O)N/N=C\c1ccc(C(C)C)cc1	i	i	i	i	i	nt
CN(C(=S)Nc1ccc(SC(F)F)cc1)C(c1ccccc1)c1ccccc1	i	42	i	i	i	40
CC(=O)NC(C(=O)c1ccccc1)N1CCCCC1 (stereo not drawn)	i	i	i	i	i	nt
Cc1cccc(COc2ccc(/C=N/NC(=O)c3nnn(-c4nonc4N)c3CN3CCCCC3)cc2)c1	i	42.0	i	i	i	i
CCn1c(C)cc(/C=C2/SC(=S)NC2=O)c1C	i	44	i	i	i	i
CCNC(=S)N/N=C/c1cc(C)n(-c2ccc(Cl)cc2)c1C	i	50.0	i	i	i	i
Cc1nnc(N/N=C/c2cc([N+](=O)[O-])c(N3CCC(C)CC3)cc2N2CCC(C)CC2)n1N	i	i	i	nt	i	nt
CC(C)(O)c1ccc2c(c1)CCC1C(C)(C(=O)O)CCCC21C (stereo not drawn)	i	i	i	i	i	nt
COc1cc(NC(=O)c2cccs2)ccc1NC(=O)c1ccco1	i	47	i	i	i	i
COc1ccc(Cc2nc(C)cc(Cl)n2)cc1[N+](=O)[O-]	i	41.9	i	i	i	i
CCc1ccccc1NC(=S)N(Cc1ccco1)C(C)c1cccs1 (stereo not drawn)	i	81	i	i	i	i
CCOC(=O)C1CCN(C(=O)c2ccc(C)o2)CC1	i	i	i	i	i	nt
CC(NC(=S)Nc1cccc(C(F)(F)F)c1)C(C)(C)C (stereo not drawn)	i	45	i	nt	i	i
CCOc1ccc2nc(Cl)c(/C=C/C(=O)c3ccco3)cc2c1	i	i	i	nt	i	nt
Oc1ccc(CN2CCc3ccccc3C2)c2cccnc12	i	41.2	i	i	i	i
C[C@@H]1CN([C@@H](C)CO)C(=O)c2cc(NS(C)(=O)=O)ccc2O[C@@H]1CN(C)Cc1ccc(C(F)(F)F)cc1	nt	nt	nt	i	nt	nt
S=C1SCN(Cc2ccccc2)CN1Cc1ccccc1	i	i	i	i	i	nt
COC(=O)C(C)N(C(=O)c1cccc2ccccc12)c1c(C)cccc1C (stereo not drawn)	i	42	i	i	i	31
CC(=O)Nc1cc(=O)c2cccnc2[nH]1	nt	nt	nt	i	nt	nt
C/C(N)=C(/C#N)C(=O)COC(=O)C1CSC2(c3ccc(F)cc3)CCC(=O)N12 (stereo not drawn)	i	i	i	i	i	nt
COC(=O)C1=C(N)Oc2cc(N(C)C)ccc2C1c1ccccc1OC (stereo not drawn)	i	42	i	i	i	i
COc1cccc(CN(C)C(=O)Cc2c[nH]c3ccccc23)c1	i	i	i	i	i	nt

Bioassay records: PubChem BioAssay, several laboratories
